This note sets out measurements from publication PMC7862700, “An all-to-all approach to the identification of sequence-specific readers for epigenetic DNA modifications on cytosine”.

What all share (test): DAPPL (digital affinity profiling via proximity ligation, sequencing); 10 mM Tris-HCl pH 7.5, 50 mM NaCl, 1 mM DTT, 4% glycerol, room temperature, 30 min; GST-TFs on glutathione beads, 16-mer random dsDNA library, 0.1% formaldehyde crosslink after washing; high values mean tight binding
Test [1] deals with T1, FEV (Homo sapiens, UniProt Q99581 1-238).
T1 sequence: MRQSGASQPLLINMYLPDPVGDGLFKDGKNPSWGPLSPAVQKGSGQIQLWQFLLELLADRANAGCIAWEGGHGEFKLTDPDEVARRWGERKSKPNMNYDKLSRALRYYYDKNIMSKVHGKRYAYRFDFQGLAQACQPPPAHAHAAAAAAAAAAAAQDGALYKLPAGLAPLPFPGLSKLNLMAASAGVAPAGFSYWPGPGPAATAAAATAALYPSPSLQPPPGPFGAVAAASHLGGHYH
The settings on record: protein: recombinant; tags: N-terminal GST; dsDNA, one strand shown. In a few lines: (§1)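 Binding signal is given per hexamer as its read frequency for a factor divided by its frequency in the tag-only sample. GST-fused human transcription factors were expressed in yeast, captured on glutathione beads, barcoded with DNA and pooled with that sample, then incubated with 200 nmole of a 16-mer random double-stranded DNA library in Tris/NaCl/DTT/glycerol buffer for 30 min at room temperature. The pools were then washed, crosslinked, proximity-ligated, amplified by PCR and sequenced on an Illumina NextSeq500.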

Test [2] deals with ETV5 (Homo sapiens, UniProt P41161 1-510). The settings on record: protein: recombinant; tags: N-terminal GST; dsDNA, one strand shown. The gist of the method:
as §1

The target of test [3] is HSF1 (Homo sapiens, UniProt Q00613 1-529). The settings on record: protein: recombinant; tags: N-terminal GST; chain copies: 3; dsDNA, one strand shown. In a few lines:
as §1

The target of test [4] is T2, SPIC (Homo sapiens, UniProt Q8N5J4 1-248).
T2 sequence: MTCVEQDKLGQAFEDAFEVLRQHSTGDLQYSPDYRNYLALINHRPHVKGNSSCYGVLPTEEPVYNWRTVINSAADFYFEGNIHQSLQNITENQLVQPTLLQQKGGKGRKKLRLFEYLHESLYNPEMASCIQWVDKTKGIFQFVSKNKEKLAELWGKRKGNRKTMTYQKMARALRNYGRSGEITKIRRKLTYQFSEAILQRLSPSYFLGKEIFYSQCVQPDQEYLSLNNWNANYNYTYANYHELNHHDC
As to conditions: protein: recombinant; tags: N-terminal GST; dsDNA, one strand shown. In a few lines:
as §1

Test [5] concerns the target ELF4 (Homo sapiens, UniProt Q99607 1-663). As to conditions: protein: recombinant; tags: N-terminal GST; dsDNA, one strand shown. In a few lines:
as §1

The target in test [6] is T3, ELK4 (Homo sapiens, UniProt P28324-2 1-405).
T3 sequence: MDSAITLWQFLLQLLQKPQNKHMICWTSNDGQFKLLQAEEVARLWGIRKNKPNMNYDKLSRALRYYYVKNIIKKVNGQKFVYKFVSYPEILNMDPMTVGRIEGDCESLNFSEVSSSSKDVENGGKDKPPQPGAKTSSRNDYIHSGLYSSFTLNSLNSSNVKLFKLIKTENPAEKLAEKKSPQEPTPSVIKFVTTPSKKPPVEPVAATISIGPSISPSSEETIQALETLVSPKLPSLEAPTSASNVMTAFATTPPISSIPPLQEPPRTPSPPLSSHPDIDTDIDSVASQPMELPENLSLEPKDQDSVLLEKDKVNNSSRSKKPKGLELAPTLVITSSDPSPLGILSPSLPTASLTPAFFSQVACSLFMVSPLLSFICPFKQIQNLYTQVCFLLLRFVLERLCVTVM
As to conditions: protein: recombinant; tags: N-terminal GST; dsDNA, one strand shown. The gist of the method: as §1

For test [7], the target named is T4, ETV2 (Homo sapiens, UniProt O00321 1-342).
T4 sequence: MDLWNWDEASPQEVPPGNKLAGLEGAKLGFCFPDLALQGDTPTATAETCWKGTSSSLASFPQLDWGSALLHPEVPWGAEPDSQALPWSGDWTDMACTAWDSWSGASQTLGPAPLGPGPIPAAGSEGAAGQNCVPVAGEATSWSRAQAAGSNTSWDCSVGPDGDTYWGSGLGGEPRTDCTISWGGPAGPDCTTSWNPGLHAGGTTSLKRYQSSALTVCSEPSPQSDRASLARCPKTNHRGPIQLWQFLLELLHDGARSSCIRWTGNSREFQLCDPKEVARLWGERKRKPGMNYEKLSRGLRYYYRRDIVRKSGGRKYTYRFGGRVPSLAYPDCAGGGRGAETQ
The settings on record: protein: recombinant; tags: N-terminal GST; dsDNA, one strand shown. In a few lines: as §1

Test [8] addresses T5, ELF3 (Homo sapiens, UniProt P78545 1-371).
T5 sequence: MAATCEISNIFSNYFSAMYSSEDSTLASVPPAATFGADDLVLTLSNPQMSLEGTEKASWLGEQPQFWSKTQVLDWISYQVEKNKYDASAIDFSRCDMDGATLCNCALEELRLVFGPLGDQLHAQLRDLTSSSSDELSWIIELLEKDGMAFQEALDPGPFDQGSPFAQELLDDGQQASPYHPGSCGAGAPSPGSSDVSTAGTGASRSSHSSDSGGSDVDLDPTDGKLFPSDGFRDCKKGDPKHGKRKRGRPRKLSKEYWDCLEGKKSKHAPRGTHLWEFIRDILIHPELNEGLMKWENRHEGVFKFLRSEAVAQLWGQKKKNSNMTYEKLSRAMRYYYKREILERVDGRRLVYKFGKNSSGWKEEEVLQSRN
As to conditions: protein: recombinant; tags: N-terminal GST; dsDNA, one strand shown. The gist of the method:
as §1

Test [9] addresses CRX (Homo sapiens, UniProt O43186 1-299). As to conditions: protein: recombinant; tags: N-terminal GST; dsDNA, one strand shown. In a few lines: as §1
In test [10] the target is ETV1 (Homo sapiens, UniProt P50549 1-477). The settings on record: protein: recombinant; tags: N-terminal GST; dsDNA, one strand shown. The gist of the method: as §1
ETV1, sequence (P50549 whole entry): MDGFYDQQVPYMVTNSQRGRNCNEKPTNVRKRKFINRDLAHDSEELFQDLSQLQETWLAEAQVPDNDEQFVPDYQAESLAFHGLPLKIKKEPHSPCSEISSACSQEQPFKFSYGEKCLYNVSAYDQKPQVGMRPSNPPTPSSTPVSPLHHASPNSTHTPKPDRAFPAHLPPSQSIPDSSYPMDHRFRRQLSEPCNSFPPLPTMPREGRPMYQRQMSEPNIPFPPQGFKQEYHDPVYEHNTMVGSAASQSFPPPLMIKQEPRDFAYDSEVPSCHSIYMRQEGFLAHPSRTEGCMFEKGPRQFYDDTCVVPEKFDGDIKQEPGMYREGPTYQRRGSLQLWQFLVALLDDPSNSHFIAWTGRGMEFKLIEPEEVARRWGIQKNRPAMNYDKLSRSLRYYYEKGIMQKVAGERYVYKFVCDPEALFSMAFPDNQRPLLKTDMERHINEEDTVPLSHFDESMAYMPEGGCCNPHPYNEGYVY
For test [11], the target named is T6, ERF (Homo sapiens, UniProt P50548 1-548).
T6 sequence: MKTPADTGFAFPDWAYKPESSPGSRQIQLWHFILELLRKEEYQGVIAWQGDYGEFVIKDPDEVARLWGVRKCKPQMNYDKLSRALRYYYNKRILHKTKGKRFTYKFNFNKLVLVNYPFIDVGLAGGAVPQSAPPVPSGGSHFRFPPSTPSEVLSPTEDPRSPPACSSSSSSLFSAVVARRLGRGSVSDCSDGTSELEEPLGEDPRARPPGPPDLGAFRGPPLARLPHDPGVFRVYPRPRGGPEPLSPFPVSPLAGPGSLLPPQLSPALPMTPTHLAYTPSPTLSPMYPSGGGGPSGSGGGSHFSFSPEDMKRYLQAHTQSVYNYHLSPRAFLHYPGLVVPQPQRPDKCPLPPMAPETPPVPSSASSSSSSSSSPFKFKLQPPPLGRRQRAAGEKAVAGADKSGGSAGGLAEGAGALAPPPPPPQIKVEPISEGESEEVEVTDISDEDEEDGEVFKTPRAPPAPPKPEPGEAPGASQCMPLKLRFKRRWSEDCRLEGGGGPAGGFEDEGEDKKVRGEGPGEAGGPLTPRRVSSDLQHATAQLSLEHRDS
As to conditions: protein: recombinant; tags: N-terminal GST; dsDNA, one strand shown. The gist of the method:
as §1

Test [12] has as its target T7, ETV3L (Homo sapiens, UniProt Q6ZN32 1-361).
T7 sequence: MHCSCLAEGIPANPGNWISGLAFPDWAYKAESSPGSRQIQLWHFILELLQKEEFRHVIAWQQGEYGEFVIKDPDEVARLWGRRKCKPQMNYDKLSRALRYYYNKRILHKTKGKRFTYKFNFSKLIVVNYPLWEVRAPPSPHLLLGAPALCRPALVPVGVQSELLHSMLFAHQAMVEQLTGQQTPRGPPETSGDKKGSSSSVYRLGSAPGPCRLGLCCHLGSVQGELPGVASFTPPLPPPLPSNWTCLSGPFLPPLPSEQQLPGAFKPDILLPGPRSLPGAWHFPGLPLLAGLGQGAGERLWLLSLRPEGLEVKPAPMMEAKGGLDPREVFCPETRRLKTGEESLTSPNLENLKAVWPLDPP
The settings on record: protein: recombinant; tags: N-terminal GST; dsDNA, one strand shown. The gist of the method:
as §1

Test [13] deals with T8, ETS2 (Homo sapiens, UniProt P15036 1-469).
T8 sequence: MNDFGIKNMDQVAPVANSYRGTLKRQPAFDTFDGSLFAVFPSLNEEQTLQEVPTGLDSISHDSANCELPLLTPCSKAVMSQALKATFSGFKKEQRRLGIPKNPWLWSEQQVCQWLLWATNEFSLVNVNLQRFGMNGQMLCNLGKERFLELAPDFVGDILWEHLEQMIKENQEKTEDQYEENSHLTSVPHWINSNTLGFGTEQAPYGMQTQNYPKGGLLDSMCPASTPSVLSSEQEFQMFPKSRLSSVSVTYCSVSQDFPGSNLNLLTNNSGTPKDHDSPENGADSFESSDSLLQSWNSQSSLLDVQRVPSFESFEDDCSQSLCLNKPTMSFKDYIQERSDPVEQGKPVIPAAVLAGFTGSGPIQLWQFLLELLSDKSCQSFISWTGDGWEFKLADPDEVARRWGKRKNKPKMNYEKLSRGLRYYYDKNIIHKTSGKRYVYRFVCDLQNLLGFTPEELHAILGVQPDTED
The settings on record: protein: recombinant; tags: N-terminal GST; dsDNA, one strand shown. The gist of the method: as §1

For test [14], the target named is T9, SPDEF (Homo sapiens, UniProt O95238 1-335).
T9 sequence: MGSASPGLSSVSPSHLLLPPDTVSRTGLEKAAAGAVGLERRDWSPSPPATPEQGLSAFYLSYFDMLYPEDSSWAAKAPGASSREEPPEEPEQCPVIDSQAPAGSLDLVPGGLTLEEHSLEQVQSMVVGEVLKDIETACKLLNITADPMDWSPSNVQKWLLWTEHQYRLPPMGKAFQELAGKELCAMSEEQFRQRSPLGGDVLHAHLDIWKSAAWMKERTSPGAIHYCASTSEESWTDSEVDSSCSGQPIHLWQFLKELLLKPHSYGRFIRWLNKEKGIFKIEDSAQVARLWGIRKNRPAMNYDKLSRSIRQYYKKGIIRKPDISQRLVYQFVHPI
As to conditions: protein: recombinant; tags: N-terminal GST; dsDNA, one strand shown. In a few lines: as §1

For test [15], the target named is T10, ETV7 (Homo sapiens, UniProt Q9Y603 1-341).
T10 sequence: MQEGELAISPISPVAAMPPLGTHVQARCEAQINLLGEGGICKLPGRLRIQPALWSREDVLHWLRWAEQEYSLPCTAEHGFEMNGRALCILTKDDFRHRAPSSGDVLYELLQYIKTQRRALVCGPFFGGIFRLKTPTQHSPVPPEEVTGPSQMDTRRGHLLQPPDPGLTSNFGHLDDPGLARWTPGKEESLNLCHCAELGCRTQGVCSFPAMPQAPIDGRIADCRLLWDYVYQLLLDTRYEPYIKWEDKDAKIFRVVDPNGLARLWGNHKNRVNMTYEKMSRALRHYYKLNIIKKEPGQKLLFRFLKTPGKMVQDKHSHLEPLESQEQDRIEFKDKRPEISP
As to conditions: protein: recombinant; tags: N-terminal GST; dsDNA, one strand shown. The gist of the method: as §1

Test [16] deals with T11, ELF5 (Homo sapiens, UniProt Q9UKW6-2 1-255).
T11 sequence: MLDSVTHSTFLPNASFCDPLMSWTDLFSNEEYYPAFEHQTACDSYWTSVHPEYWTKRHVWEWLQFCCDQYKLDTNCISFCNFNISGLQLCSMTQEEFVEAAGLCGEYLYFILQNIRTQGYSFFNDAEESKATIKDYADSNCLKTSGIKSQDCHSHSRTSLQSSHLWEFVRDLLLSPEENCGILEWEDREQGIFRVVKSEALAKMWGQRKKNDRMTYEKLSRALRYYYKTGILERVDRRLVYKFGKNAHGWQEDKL
The settings on record: protein: recombinant; tags: N-terminal GST; dsDNA, one strand shown. In a few lines: as §1

The target of test [17] is T12, ETV3 (Homo sapiens, UniProt P41162-2 1-143).
T12 sequence: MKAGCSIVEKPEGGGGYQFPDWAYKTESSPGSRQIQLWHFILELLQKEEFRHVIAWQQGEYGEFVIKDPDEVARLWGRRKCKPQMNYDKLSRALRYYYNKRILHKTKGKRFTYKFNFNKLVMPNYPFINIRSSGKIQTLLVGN
As to conditions: protein: recombinant; tags: N-terminal GST; dsDNA, one strand shown. The gist of the method:
as §1

The target in test [18] is ETV6 (Homo sapiens, UniProt P41212 1-452). The settings on record: protein: recombinant; tags: N-terminal GST; dsDNA, one strand shown. The gist of the method: as §1
ETV6, sequence (P41212 whole entry): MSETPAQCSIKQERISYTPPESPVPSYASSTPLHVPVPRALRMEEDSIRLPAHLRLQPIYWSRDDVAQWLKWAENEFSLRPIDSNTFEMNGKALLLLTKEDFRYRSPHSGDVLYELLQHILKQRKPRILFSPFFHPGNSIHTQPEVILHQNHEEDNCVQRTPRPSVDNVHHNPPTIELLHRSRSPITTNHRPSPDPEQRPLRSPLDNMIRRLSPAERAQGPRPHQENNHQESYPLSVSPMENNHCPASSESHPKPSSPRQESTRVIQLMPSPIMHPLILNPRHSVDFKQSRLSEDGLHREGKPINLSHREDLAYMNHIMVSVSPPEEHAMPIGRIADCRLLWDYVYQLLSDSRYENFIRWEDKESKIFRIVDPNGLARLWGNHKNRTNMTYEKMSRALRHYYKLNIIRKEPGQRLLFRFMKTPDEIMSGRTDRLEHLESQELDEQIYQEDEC

HSF1, sequence (Q00613 whole entry): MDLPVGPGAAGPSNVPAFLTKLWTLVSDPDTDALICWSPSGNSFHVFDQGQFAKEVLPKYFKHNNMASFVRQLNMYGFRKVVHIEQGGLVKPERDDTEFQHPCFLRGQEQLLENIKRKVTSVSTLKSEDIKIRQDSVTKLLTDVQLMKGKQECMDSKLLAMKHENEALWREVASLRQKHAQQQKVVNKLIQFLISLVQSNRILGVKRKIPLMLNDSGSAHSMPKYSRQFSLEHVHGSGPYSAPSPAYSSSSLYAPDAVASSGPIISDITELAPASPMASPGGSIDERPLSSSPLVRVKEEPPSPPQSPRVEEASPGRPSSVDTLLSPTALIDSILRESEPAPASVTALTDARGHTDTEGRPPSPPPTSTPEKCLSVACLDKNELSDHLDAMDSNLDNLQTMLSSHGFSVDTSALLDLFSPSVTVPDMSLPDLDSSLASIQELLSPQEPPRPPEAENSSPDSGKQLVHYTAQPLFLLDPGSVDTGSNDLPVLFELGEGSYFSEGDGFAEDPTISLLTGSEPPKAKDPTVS
CRX, sequence (O43186 whole entry): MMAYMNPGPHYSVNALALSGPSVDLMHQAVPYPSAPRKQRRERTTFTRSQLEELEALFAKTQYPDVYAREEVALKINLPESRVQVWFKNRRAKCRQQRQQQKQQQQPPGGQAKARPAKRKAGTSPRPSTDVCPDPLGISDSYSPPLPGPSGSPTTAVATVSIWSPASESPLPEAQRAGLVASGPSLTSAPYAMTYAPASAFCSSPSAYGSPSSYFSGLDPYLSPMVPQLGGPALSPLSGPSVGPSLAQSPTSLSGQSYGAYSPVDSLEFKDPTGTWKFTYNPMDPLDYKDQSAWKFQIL
ETV5, sequence (P41161 whole entry): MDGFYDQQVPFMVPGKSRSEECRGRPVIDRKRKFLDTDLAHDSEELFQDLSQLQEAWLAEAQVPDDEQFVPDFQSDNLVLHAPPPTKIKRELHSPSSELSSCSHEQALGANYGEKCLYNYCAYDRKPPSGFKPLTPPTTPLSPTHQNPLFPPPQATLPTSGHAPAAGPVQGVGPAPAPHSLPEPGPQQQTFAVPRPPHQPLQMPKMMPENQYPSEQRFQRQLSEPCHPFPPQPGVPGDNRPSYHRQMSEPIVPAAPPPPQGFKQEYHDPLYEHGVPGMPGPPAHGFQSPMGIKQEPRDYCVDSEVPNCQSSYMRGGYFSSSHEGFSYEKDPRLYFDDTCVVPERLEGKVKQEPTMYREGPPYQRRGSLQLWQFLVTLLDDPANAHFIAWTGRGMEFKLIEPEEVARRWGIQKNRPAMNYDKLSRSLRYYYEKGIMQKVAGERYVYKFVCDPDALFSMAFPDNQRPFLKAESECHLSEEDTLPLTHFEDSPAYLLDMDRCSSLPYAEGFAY
ELF4, sequence (Q99607 whole entry): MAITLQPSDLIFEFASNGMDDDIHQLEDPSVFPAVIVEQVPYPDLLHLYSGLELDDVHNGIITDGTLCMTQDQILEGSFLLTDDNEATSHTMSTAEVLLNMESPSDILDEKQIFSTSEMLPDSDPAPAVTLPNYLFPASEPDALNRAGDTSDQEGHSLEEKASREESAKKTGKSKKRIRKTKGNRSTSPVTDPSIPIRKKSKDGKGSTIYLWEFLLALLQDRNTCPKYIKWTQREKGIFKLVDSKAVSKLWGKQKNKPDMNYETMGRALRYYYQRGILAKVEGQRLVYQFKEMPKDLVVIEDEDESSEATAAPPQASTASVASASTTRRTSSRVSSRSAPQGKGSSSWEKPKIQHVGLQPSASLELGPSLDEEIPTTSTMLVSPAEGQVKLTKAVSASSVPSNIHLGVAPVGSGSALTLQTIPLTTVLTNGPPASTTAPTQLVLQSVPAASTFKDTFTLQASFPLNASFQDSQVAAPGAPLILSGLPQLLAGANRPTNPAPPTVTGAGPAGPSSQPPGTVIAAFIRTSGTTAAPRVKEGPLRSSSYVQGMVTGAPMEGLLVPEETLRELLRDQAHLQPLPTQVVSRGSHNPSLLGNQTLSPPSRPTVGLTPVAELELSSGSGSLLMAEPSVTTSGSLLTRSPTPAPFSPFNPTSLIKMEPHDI

Take AATTTA: the binding signal in test [1] is 1.16 fold enrichment (6-mer frequency, TF over GST control); in test [2] it was 1.27 fold enrichment (6-mer frequency, TF over GST control); in test [3], 1.44 fold enrichment (6-mer frequency, TF over GST control); in test [4] it was 1.21 fold enrichment (6-mer frequency, TF over GST control); in test [5], 1.21 fold enrichment (6-mer frequency, TF over GST control); in test [6] it was 1.22 fold enrichment (6-mer frequency, TF over GST control). Moreover, the binding signal in test [7] is 1.13 fold enrichment (6-mer frequency, TF over GST control); in [8], 1.36 fold enrichment (6-mer frequency, TF over GST control); in test [9], 1.59 fold enrichment (6-mer frequency, TF over GST control); in test [10] it was 1.22 fold enrichment (6-mer frequency, TF over GST control); in test [11], 1.27 fold enrichment (6-mer frequency, TF over GST control); in test [12], 1.25 fold enrichment (6-mer frequency, TF over GST control). Further, the binding signal was 1.18 fold enrichment (6-mer frequency, TF over GST control) in [13]; 1.12 fold enrichment (6-mer frequency, TF over GST control) in test [14]; 1.28 fold enrichment (6-mer frequency, TF over GST control) in test [15]; 1.26 fold enrichment (6-mer frequency, TF over GST control) in test [16]; 1.22 fold enrichment (6-mer frequency, TF over GST control) in [17]; 1.33 fold enrichment (6-mer frequency, TF over GST control) in [18].
